Test results published in PubChem BioAssay (NCI).
About 83,000 compounds went through this panel and 20% of them were active in at least one assay; those are over-represented in the sample as a whole.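 Step 1: grow cells in 96-well plates. Step 2: add test compound at a single concentration. Step 3: incubate 48 h. Step 4: record percent growth.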 Activity calls are given as the source filed them. Rule for the calls: active = growth percent below 10; inactive = the rest.

These compounds were tested on MDA-MB-468 breast (assay: NCI-60 one-dose screen, 48 h (100 = growth as untreated, 0 = no growth, -100 = all killed)). Details: 10 µM unless noted.

| SMILES | growth |
| --- | --- |
| COc1ccc(-c2csc3c2-n2cccc2C3=O)cc1O | -5.84% (active) |
| CCc1cc(OC(=O)N2CCC(N3CCCCC3)CC2)ccc1Nc1cc(-c2ccc(-n3cccn3)cc2)[nH]n1 | 84.4% (inactive) |
| CC(C)(O)c1cn(CCCCN2C(=O)C(=O)c3ccccc32)nn1 | 95% (inactive) |
| N#Cc1c(-c2ccccc2)cc(-c2ccccc2)n(CCC(=O)O)c1=O | 26.6% (inactive) |
| ClC(Cl)c1nc(-c2ccccc2)nc2cc(-c3ccccc3)nn12 | 33.8% (inactive) |
| O=C1Nc2ccccc2SC1c1ccccc1Cl (stereo not given) | 29.9% (inactive) |
| CNC(=O)c1cc(Oc2ccc3nc(NC(=O)Nc4ccc(N5CCC(N(C)C)CC5)cc4)sc3c2)ccn1 | 76.3% (inactive) |
| CCOc1ccccc1C(=O)N1CCN(c2cc(Cl)cc(Cl)c2)CC1 | 3.92% (active) |
| COc1ccc(C(=O)c2cc(C)c(OC)c(C)c2)c(OC)c1NC(C)=O | 12.4% (inactive) |
| CCN(CC)CCCC(Nc1c2ccc(Cl)cc2nc2ccc(OC)cc12)c1ccc(Cl)cc1 (stereo not given) | -78.5% (active) |
| COc1cc2oc3cc(=O)cc4oc(-c5ccccc5)cc(c2c2c1CCC(c1ccccc1)O2)c43 (stereo not given) | 61.8% (inactive) |
| CCc1ccc2c(c1)N(CCO)C1=C(C(=O)OC1)C2c1ccccc1 (stereo not given) | 104% (inactive) |
| COc1cc2nccc(Oc3ccc(NC(=O)C4(C(=O)Nc5ccc(F)cc5)CC4)cc3)c2cc1O | 86.4% (inactive) |
| FC(F)(F)c1ccc(-c2cnc(Cl)nc2N2CCC3(CC2)OCCO3)cc1 | 103% (inactive) |
| CSc1nsc(N)n1 | 103% (inactive) |
| CN(CCC#N)c1ccc(/C=C(\C#N)c2cccc(C(F)(F)F)c2)cc1 | 23.4% (inactive) |
| O=C(/C=C/C=C/c1csc(Br)n1)NO | 99.7% (inactive) |
| CC(=O)n1nc(C(=O)OC(C)(C)C)c2cc(F)c(F)cc21 | 97.4% (inactive) |
| Nc1nc(-c2ccc(F)cc2)cc(-c2cnn(-c3ccccc3)n2)n1 | 104% (inactive) |
| CC[C@H](Nc1nc(N)nc(C)c1C#N)c1nc2cccc(NCCCCCC(=O)NO)c2c(=O)n1-c1ccccc1 | 11.7% (inactive) |

| SMILES | growth |
| --- | --- |
| NC(=O)c1c(NC(=O)c2ccccn2)sc2c1CCC(=O)C2 | 6.36% (active) |
| c1ccc([P+](CCCc2n(Cc3ccc4ccccc4c3)c3ccccc3[n+]2Cc2ccc3ccccc3c2)(c2ccccc2)c2ccccc2)cc1 | 34.5% (inactive) |
| CCCCNC(=O)CC1=C(C)/C(=C/c2[nH]c(-c3ccc[nH]3)cc2OC)N=C1C | 37.9% (inactive) |
| COc1ccc(C2=Nc3c(N)ncnc3NC(c3cccc(Nc4ccnc5cc(C(F)(F)F)ccc45)c3)C2)cc1 (stereo not given) | 46.9% (inactive) |
| CCC(C(=O)[C@@H](C)[C@@H](O)[C@H](C)[C@@H]1O[C@@H]([C@@H](CC)C(=O)ONC(=O)c2ccccc2)CC[C@@H]1C)[C@H]1O[C@]2(C=CC(=O)[C@]3(CC[C@@](C)([C@H]4CC[C@](O)(CC)[C@H](C)O4)O3)O2)[C@H](C)C[C@@H]1C (stereo not given in full) | -33.2% (active) |
| Cn1cc(-c2ccc3occ(-c4cccc(-c5ccncc5)c4)c3n2)cn1 | 4.07% (active) |
| NS(=O)(=O)c1ccc(-n2nc(-c3ccccc3)ccc2=O)cc1 | 104% (inactive) |
| Cc1ccc(C(=O)Nc2ccc(CN3CCN(C)CC3)c(C(F)(F)F)c2)cc1C#Cc1cnc(N)cc1C#N | -63.8% (active) |
| CCOC(=O)c1cc2cccc(OC)c2oc1=O | 108% (inactive) |
| CCN(CC)CCCCCCNc1cc(OC)cc2cccnc12 | 23.4% (inactive) |
| CNC(=O)c1cc(Oc2ccc3nc(NC(=O)c4ccc5ncccc5c4)sc3c2)ccn1 | 73.7% (inactive) |
| CCCCCCCCOC(=O)c1ccc(O)c(OC)c1 | 99.2% (inactive) |
| C=C1C(=O)O[C@H]2[C@H]1CC/C(COC(=O)CCCCCCC(=O)OC/C1=C/CC[C@@]3(C)O[C@H]3[C@H]3OC(=O)C(=C)[C@@H]3CC1)=C\CC[C@@]1(C)O[C@@H]21 | -23.9% (active) |
| CN(C)c1ccc(N=Nc2ccc(Br)cn2)c(O)c1 | -6.7% (active) |
| O=C(CSc1oc(-c2ccccc2)nc1S(=O)(=O)c1ccccc1)Nc1ccc(F)cc1 | 50.1% (inactive) |
| C=C(OC(C)=O)c1ccccc1 | 103% (inactive) |
| c1cc[n+](Cc2ccnc3ccccc23)cc1 | 126% (inactive) |
| COC(=O)/C=C/C(=O)NC(N)=O | 90.8% (inactive) |
| Cc1ccc(NC(=O)COC(=O)c2ccc(S(=O)(=O)N3CCCCCC3)cc2)cc1 | 92.9% (inactive) |
| Cc1ccc(-c2c3c(N)c4c(nc3nc3c2c(C)nn3-c2ccccc2)CCCC4)cc1 | 107% (inactive) |
